From PubChem
Shown is part of a subset that was picked to be rich in hits.
ClpP mod: qHTS Assay for Activators of ClpP; AID 651965, 2013; ATP-dependent Clp protease proteolytic subunit (Bacillus subtilis (strain 168)), P80244; purified B. subtilis ClpP, FRET peptide cleavage, 20 min; 340,000 compounds, 1.9% hits; Potency, µM (doses to about 57.5 µM); active = well fitted falling curve with a large enough effect; inconclusive = small, poorly fitted or top-dose-only effect; inactive = no such curve, though single readings can be large or run the other way; also: the source files actives as falling curves though it sought activators and does not explain the sign; nearly all actives have a fitted effect of over 65% in size
Target sequence (P80244 whole entry, looked up): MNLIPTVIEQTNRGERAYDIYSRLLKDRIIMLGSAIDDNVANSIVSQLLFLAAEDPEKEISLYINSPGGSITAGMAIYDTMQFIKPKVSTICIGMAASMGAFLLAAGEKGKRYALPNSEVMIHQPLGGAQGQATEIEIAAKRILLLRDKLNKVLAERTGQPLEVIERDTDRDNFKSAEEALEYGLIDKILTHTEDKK
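Purified B. subtilis ClpP, 10 microg/mL final in Tris/HCl pH8 with KCl, BSA, glycerol and Tween-20, cleaved an Abz/nitrotyrosine-quenched decapeptide. Fluorescence (ex 320, em 430) was read at 0 and 20 min at room temperature. Delta was normalized to 5.8 microM ADEP and DMSO/no-enzyme controls.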
Rango release inh: prevents RanGTP from dissociating the Rango-importin beta complex; 340,000 compounds, 0.071% hits; Potency, µM (highest dose often 46.1 µM); AID 540253; O95149+P62826; Biochemical FRET Rango-importin beta, RanGTP-induced dissociation; also: nearly all actives have a fitted effect of over 45% in size
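Two FRET readings bracket the reaction: one 5 min after compound meets Rango–importin beta, another 45 min after RanGTP-RCC1 (0.6 uM Ran, 0.2 uM RCC1, 2 mM GTP) is added. Only the second defines inhibition.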
MBNL1-CUG inh: blocks human MBNL1 binding to CUG repeat RNA | Q9NR56 | TR-FRET MBNL1-His/biotin-(CUG)12 binding, 665/545 ratio | Potency, µM (doses to about 57.5 µM), hits mostly inhibitors | 280,000 compounds, 0.036% hits; active = well fitted inhibition curve with a large enough effect in the signal ratio, with a control signal flat, not every such curve was filed as active; inconclusive = small, poorly fitted or top-dose-only effect, or effect the other way, or a change in a side signal; inactive = no such curve, though single readings can be large or run the other way; the % refers to the signal ratio
Target sequence (Q9NR56 whole entry, looked up): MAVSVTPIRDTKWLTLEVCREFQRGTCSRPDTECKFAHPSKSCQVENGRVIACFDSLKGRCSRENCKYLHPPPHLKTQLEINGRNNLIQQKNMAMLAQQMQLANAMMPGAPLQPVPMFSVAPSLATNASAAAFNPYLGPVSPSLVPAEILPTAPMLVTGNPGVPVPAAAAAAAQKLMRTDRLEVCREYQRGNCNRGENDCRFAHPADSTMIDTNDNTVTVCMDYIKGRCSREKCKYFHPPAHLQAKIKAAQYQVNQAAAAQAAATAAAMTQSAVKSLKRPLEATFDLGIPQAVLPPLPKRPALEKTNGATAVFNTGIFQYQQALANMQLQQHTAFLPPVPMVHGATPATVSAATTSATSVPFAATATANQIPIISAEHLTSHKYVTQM
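Inhibition of protein-RNA binding appears as loss of TR-FRET between terbium anti-His antibody on MBNL1-His and streptavidin-XL665 on biotin-(CUG)12. Activity is normalized to buffer-only and uninhibited-complex controls.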
CBFb RUNX1 block: inhibitors of human CBF-beta and RUNX1 interaction; AlphaScreen CBFb-His/RUNX1-biotin binding, biochemical; Potency, µM (titrated, usually from 59.8 µM), actives largely listed as inhibitors; 230,000 tested, under 10 active; AID 1477; active = well fitted curve in the direction sought with a large enough effect; inconclusive = small, poorly fitted or top-dose-only effect, or effect the other way, or another doubt; inactive = no such curve, though single readings can be large or run the other way
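Bead-based AlphaScreen assay; binding partners His-tagged CBF-beta and biotinylated RUNX1 at 30 nM each. Compound exposure 15 min after a 20-min protein preincubation; bead step 90 min; all steps at room temperature.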
Rango complex inh: inhibitors of Rango-importin beta complex formation. Rango CFP/YFP FRET sensor + importin beta, 45 min. Potency, µM (series often up to 92.2 µM). 340,000 compounds, 0.031% hits; also: nearly all actives have a fitted effect of over 15% in size
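FRET biosensor (snurportin 1 IBB flanked by EYFP and cerulean), 50 nM, with compound 5 min, then 0.125 microM importin beta in PBS, 1 mM DTT, 0.02% Tween-20, 0.1% BSA. CFP/YFP ratio read after 45 min at room temperature; pre-read flags interference.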
Large screens that a line does not name were inactive. Unless noted, calls follow the shape of the full dose curve.

CCOC(=O)N1CCc2c(sc(NCc3cc(OC)ccc3OC)c2C(=O)Nc2cc(OC)ccc2OC)C1	none (no result: Rango release inh, MBNL1-CUG inh, CBFb RUNX1 block, Rango complex inh)
CCN(CC)c1ccccc1/C=C/[n+]1ccc(CCCCI)c2ccccc21	none (no result: Rango release inh, MBNL1-CUG inh, CBFb RUNX1 block, Rango complex inh)
CCOC(=O)C1=CCN(S(=O)(=O)c2ccc(C)cc2)C1c1cccc(Br)c1 (stereo unspecified)	none (no result: Rango release inh, MBNL1-CUG inh, CBFb RUNX1 block, Rango complex inh)
COc1ccc(N2CCN(S(=O)(=O)CCNC(=O)COc3ccccc3)CC2)cc1	ClpP mod 18µM (no result: MBNL1-CUG inh, CBFb RUNX1 block)
CCCNC(=O)Cc1c(O)c2ccccc2[nH]c1=O	ClpP mod inconclusive
COC(=O)C1=C(C(=O)OC)[C@@H]2N(Cc3ccccc3)c3ccccc3[C@@]23C[C@@H](C(=O)OC)N(S(=O)(=O)c2ccc(Br)cc2)C3=N1	none (no result: ClpP mod, Rango release inh, MBNL1-CUG inh, Rango complex inh)
COc1ccc(-c2[nH]c(-c3ccc(O)cc3)nc2-c2ccccc2)cc1	ClpP mod 7.9µM (no result: Rango release inh, MBNL1-CUG inh, CBFb RUNX1 block, Rango complex inh)
CN1CCN(C(=O)c2cc3c(ccc4ccccc43)oc2=O)CC1	ClpP mod 13µM, Rango release inh inconclusive, MBNL1-CUG inh inconclusive, Rango complex inh inconclusive
C#CCOC(=O)Nc1cccn(Cc2c(Cl)cccc2Cl)c1=O	ClpP mod inconclusive
CCOC(=O)c1cc(-c2cccs2)nc2onc(C)c12	ClpP mod 32µM
COc1ccc(NS(=O)(=O)c2ccc(NC(=O)c3ccc(N(C)S(C)(=O)=O)cc3)cc2)c(OC)c1	ClpP mod 25µM (no result: MBNL1-CUG inh)
CCN1CCN(C(c2ccccc2)c2sc3nc(-c4ccco4)nn3c2O)CC1 (stereo unspecified)	none (no result: Rango release inh, MBNL1-CUG inh, CBFb RUNX1 block, Rango complex inh)
COc1ccccc1C(=O)NC(CCSC)C(=O)NNC(=O)c1ccc(F)cc1 (stereo unspecified)	ClpP mod 28µM (no result: CBFb RUNX1 block)
CSc1ccc(CNC(=O)CCc2c(C)nn(-c3ccc(N4CCCC4)nn3)c2C)cc1	none (no result: Rango release inh, MBNL1-CUG inh, CBFb RUNX1 block, Rango complex inh)
O=c1oc2ccccc2cc1-c1csc(Cc2nc(-c3ccc(Cl)cc3)cs2)n1	none
Cc1ccc2oc(-c3ccc(NC(=O)c4cccnc4)cc3)nc2c1	none
CN1CCOC(c2ccccc2)c2ccccc2C1 (stereo unspecified)	none
Cc1ccc(C)c(N2CCN(C(=O)Cn3c(=O)c4cccn4c4ccc(F)cc43)CC2)c1	none (no result: Rango release inh, MBNL1-CUG inh, CBFb RUNX1 block, Rango complex inh)
Cc1sc2ncnc(N3CCC(C(=O)Nc4cc(Cl)ccc4Cl)CC3)c2c1C	none (no result: MBNL1-CUG inh, CBFb RUNX1 block)
Cc1sc2c(c1C)c(=O)n(-c1ccc(Cl)cc1)c(=O)n2Cc1cc(=O)n2cc(Br)ccc2n1	none (no result: Rango release inh, MBNL1-CUG inh, CBFb RUNX1 block, Rango complex inh)
Cc1cc(Cl)ccc1-n1c(CCC(=O)O)ccc1-c1cccs1	none (no result: Rango release inh, MBNL1-CUG inh, CBFb RUNX1 block, Rango complex inh)
COc1ccc2[nH]c(=O)c(CN(CCO)C(=O)NCc3ccccc3)cc2c1	ClpP mod 25µM
COc1ccc(OCc2cc(=O)[nH]c3ccccc23)cc1	ClpP mod 16µM (no result: CBFb RUNX1 block)
COc1ccccc1NS(=O)(=O)c1cc(NC(=O)c2ccncc2)ccc1N1CCOCC1	ClpP mod 25µM
Fc1ccc(/C=C/c2nnc(-c3cccs3)o2)cc1	none (no result: ClpP mod)
Cc1ccc(-c2nc3cccnc3o2)cc1NC(=O)COc1ccc(C(C)(C)C)cc1	ClpP mod 28.2µM
O=C(Cn1ncc2c(Cl)cccc21)NCc1cccc(Cl)c1	none (no result: Rango release inh, MBNL1-CUG inh, CBFb RUNX1 block, Rango complex inh)
C=C1C=C(C(F)F)n2ncc(C(=O)NCc3ccc(Cl)cc3Cl)c2N1	none (no result: Rango release inh, MBNL1-CUG inh, CBFb RUNX1 block, Rango complex inh)
CC(Oc1ccc(F)cc1)c1ccnc2nc(/N=C/N(C)C)nn12 (stereo unspecified)	none (no result: ClpP mod)
COc1cccc(C(=O)Nc2ccc(-c3nc4ccccc4o3)c(O)c2)c1	ClpP mod 28µM, MBNL1-CUG inh inconclusive
O=C(Oc1cccc(Nc2ncnc3ccccc23)c1)c1ccccc1Cl	ClpP mod 31.6µM
O=S(=O)(c1ccccc1)c1nc(-c2cccs2)oc1NCC1CCCO1 (stereo unspecified)	ClpP mod 25µM
Cc1ccc(C(=O)Nc2cccc(C(=O)OCc3cc(=O)n4nc(C5CC5)sc4n3)c2)cc1	none (no result: Rango release inh, MBNL1-CUG inh, CBFb RUNX1 block, Rango complex inh)
CCOC(=O)CSc1nc2c(c(-c3ccc(C)o3)c1C#N)CCCC2	ClpP mod 28µM, CBFb RUNX1 block inconclusive
